Data reported in PubChem BioAssay AID1438 (Sanford-Burnham Center for Chemical Genomics, 2008).
About 45 (2%) of roughly 2,200 compounds were called active. The list is a sample of the results. Measured potencies and affinities stand elsewhere. Unmarked numbers belong to inactive results. No rule for the calls is given here.

biological target: Runt-related transcription factor 1 (Homo sapiens) + Core-binding factor subunit beta (Homo sapiens) (UniProt Q01196+Q13951); assay: inhibitors of RUNX1 Runt–CBFb-SMMHC binding, biochemical, TR-FRET (AID 1438); conditions: TR-FRET Runt domain–CBFb-SMMHC binding, at 20 µM, active compounds read high
Sequence (Q01196 whole entry, looked up, the tested form may be a part): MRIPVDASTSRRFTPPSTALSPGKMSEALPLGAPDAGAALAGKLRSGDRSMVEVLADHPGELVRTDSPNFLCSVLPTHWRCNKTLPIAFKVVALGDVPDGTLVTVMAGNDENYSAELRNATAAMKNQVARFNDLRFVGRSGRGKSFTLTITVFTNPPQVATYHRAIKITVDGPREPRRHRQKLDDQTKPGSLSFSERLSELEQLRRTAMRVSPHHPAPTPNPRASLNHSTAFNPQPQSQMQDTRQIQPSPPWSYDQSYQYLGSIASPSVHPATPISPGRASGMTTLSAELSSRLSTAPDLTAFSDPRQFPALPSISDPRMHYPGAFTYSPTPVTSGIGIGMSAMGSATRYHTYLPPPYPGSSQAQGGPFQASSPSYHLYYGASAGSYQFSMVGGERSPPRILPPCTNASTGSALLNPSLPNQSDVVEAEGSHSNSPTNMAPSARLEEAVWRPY
Sequence (Q13951 whole entry, looked up, the tested form may be a part): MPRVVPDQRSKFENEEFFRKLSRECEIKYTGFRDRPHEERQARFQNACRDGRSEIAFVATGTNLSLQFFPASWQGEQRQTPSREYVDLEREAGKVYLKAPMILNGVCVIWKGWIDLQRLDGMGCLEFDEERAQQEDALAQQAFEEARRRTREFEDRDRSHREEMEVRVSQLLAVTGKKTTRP

Point of comparison: `CNC(=O)c1cc2c(ccc3ccccc32)oc1=N`, inhibition 2.9%. Against it:
- CCN1/C(=C/C(=O)c2ccco2)Sc2ccccc21 — higher, 15.1%
- N#Cc1c(N)n(CCc2ccc(F)cc2)c2nc3ccccc3nc12 — higher, 32%
- COCCCNC(=S)NCCNc1nc2c(C)c(C)ccc2cc1C#N — lower, -1.9%
- Cc1ccc(C2C=C(c3ccccc3)Nc3nc(N4C(=O)CCC4=O)nn32)cc1 (stereo unspecified) — lower, -11.2%
- Cc1ccc(C2C3=C(CC(C)(C)CC3=O)Nc3[nH]c(=S)[nH]c(=O)c32)cc1 (stereo unspecified) — higher, 39.6%
- COCCCNC(=S)NCCCNc1nc2cc(C)cc(C)c2cc1C#N — lower, -6.6%
- O=c1cc(-c2ccc(O)cc2)oc2cc(O)c(C3OC(CO)C(O)C(O)C3O)c(O)c12 (stereo unspecified) — lower, -6.5%
- Cc1c2c(n3c(nc4ccccc43)c1C#N)N(CCN(C)C)CC2 — lower, -12.2%
- CCc1nnc(NS(=O)(=O)c2ccc(N/C=C/C(=O)c3ccc(OC)cc3)cc2)s1 — lower, -1.7%
- Cc1ccc(C(=O)c2sc3nc4c(cc3c2N)CCC4)cc1 — higher, 13.7%
- CCc1nnc(NC(=O)c2sc3nc4c(cc3c2N)CCCCCC4)s1 — higher, 38.3%
- Cc1cc(=O)oc2c(CN3CC(C)OC(C)C3)c(O)c(Cl)cc12 (stereo unspecified) — lower, -12.9%
- CCOC(=O)CCc1c(C)c(C#N)c2nc3ccccc3n2c1-n1ccnc1 — lower, -4%
- COC(=O)Cc1c(C)c2cc(Cl)c(OC(=O)c3ccco3)cc2oc1=O — higher, 19.4%
- CCOC(=O)c1cc2ccc(OC)cc2oc1=O — lower, -9.7%
- O=C(O)c1ccc(N=c2oc3cc(O)ccc3cc2C(=O)NCc2ccccc2)cc1 — lower, -1.1%
- c1ccn2c(c1)nc1c2nc2ccccn21 — higher, 8.5%
- CCOC(=O)C1=C(CSc2nc3c(cc2C#N)CN(C)CC3)OC(N)=C(C#N)C1c1ccc(F)cc1 (stereo unspecified) — higher, 22.5%
- CCOC(=O)C1=C(CSc2nc3c(cc2C#N)CN(C)CC3)OC(N)=C(C#N)C1c1ccccc1 (stereo unspecified) — higher, 29.2%
- CCOC(=O)C1=C(O)/C(=C/c2cn(CC(=O)N3CCCC3)c3ccccc23)SC1=Nc1ccccc1 — higher, 4%
- CC1CCc2c(sc(Nc3nc4c(F)cccc4s3)c2C(N)=O)C1 (stereo unspecified) — higher, 48.6%
- CCOC(=O)c1c(NC(=O)C(F)(OC)C(F)(F)F)sc2c1CCN(C)C2 (stereo unspecified) — lower, -4.1%
- CCOC(=O)c1cc2c(ccc3ccccc32)oc1=O — lower, -0.5%
- CC(C)OC(=O)CC(=O)CSc1nc2c(cc1C#N)CCCCCC2 — higher, 38.5%
- CC(=O)c1c(N2CCN(C)CC2)nc(=S)n(Cc2ccccc2)c1C — higher, 15.7%
- CCCOc1c(Br)cc(C2C3=C(CCCC3=O)N(C)C3=C2C(=O)CCC3)cc1OC — higher, 41.4%
- CCCOc1c(Br)cc(C2C3=C(CCCC3=O)N(CC)C3=C2C(=O)CCC3)cc1OC — lower, -13.6%
- C=CCNc1sc(C(=O)c2cccs2)c(N)c1C#N — lower, -0.1%
- CNc1sc(C(=O)c2cccs2)c(N)c1-c1nc2ccccc2s1 — higher, 35.8%
- Cc1cccn2c(=O)c(/C=C(\C#N)C(N)=O)c(Oc3ccccc3)nc12 — lower, -15.3%
- COc1cccc(C(=O)Nc2nc3c(s2)CN(C)CC3)c1 — lower, -21%
- COCCCNC(=O)c1c(N)n(-c2ccccc2)c2nc3ccccc3nc12 — lower, -6.7%
- COCCCNC(=O)c1c(N)n(-c2ccc(S(N)(=O)=O)cc2)c2nc3ccccc3nc12 — higher, 43.4%
- CCCN1C2CCCC1CC(NC(=S)Nc1ccc(OC)cc1)C2 (stereo unspecified) — lower, -12%
- CSc1nc(NCC(C)C)c2c3c(sc2n1)CN(C)CC3 — higher, 37.7%
- CSc1nc(NCCCO)c2c3c(sc2n1)CN(C)CC3 — lower, -10.5%
- COc1ccc(Br)cc1C1NC(=O)c2c(sc3c2CCN(C)C3)N1 (stereo unspecified) — higher, 15%
- CCn1nc(NC(=O)C2CCCO2)c2cc3cccc(C)c3nc21 (stereo unspecified) — lower, 2.1%
- CCN(CC)c1ccc(/C=N\NC(=O)c2cccc3cc[nH]c23)cc1 — higher, 5.9%
- CCN1C=C(C(=O)OC)C(c2cccc(OC)c2OC)C(C(=O)OC)=C1 — lower, -23.2%
- Cc1c(O)ccc2c3c(c(=O)oc12)CCC(C)C3 (stereo unspecified) — higher, 19.7%
- COc1cc(/C=C(\C#N)C(=O)Nc2cccc3ncccc23)cc(OC)c1OC — higher, 18.6%
- Cc1ccc(/C=C/C(=O)Nc2cccc3ncccc23)o1 — higher, 19.8%
- COc1ccc(-c2cc(C(F)(F)F)n3nc(N)nc3n2)cc1 — higher, 25.3%
- O=C(Cc1c2ccccc2nc2ccccc12)c1ccccc1 — higher, 48.7%
- COCCCNC(=O)c1cc2c(=O)n3cccc(C)c3nc2n(C(C)C)c1=N — lower, 1.4%
- CC(=O)Nc1nc2n(n1)C(c1ccc(Cl)cc1)C=C(C)N2 (stereo unspecified) — higher, 45.7%
- CC1=CC(c2ccccc2)n2nc(NS(=O)(=O)c3ccc(C)cc3)nc2N1 (stereo unspecified) — higher, 49.9%
- N#Cc1c(N)n(-c2cccc(C(=O)O)c2)c2nc3ccccc3nc12 — lower, -8.2%
- O=c1oc2ccc3ccccc3c2cc1-c1nnc(-c2cccs2)o1 — higher, 29.8%
- CCOC(=O)c1cc2c(=O)n3ccccc3nc2n(CCCOC)c1=NC(=O)c1cccnc1 — higher, 47.6%
- COC(=O)Cc1cc(=O)oc2cc(O)ccc12 — higher, 32.6%
- CN(C)c1cccc(C(=O)OCc2cc(=O)oc3cc(O)ccc23)c1 — higher, 47.5%
- CCOC(=O)c1c(NC(=O)CSc2ncccn2)sc2c1CCN(Cc1ccccc1)C2 — lower, -5.3%
- CCCCNC(=O)c1cc2c(=O)n3cccc(C)c3nc2n(Cc2ccccc2)c1=N — higher, 33.9%
- CCOc1ccc(-n2c(N)c(C(=O)NCc3ccco3)c3nc4ccccc4nc32)cc1 — higher, 43.5%
- COc1ccc(-n2c(N)c(C(=O)NCc3ccco3)c3nc4ccccc4nc32)cc1 — higher, 42.9%
- CCCn1c(C)nc2c(c1=O)c1nc3ccccc3nc1n2CCC1=CCCCC1 — higher, 36.3%
- CCCCn1c2nc3ccccc3nc2c2c(=N)oc(C)nc21 — higher, 36.7%

For `Cc1nc2c(c(=O)n1Cc1ccco1)c1nc3ccccc3nc1n2Cc1ccccc1`, the inhibition was 80.9% (active).
